# Compounds without any hit were thinned out: in the full panel of roughly 83,000, 20% have a hit.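 Method: cells in 96-well plates; compound added at one concentration; 48 h incubation; percent growth measured; values under 10 scored active.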 Unmarked numbers belong to inactive results. Calls of active or inactive are those of the source.
# Tested on: MOLT-4 leukemia
# Assay: NCI-60 one-dose screen, 48 h (100 = growth as untreated, 0 = no growth, -100 = all killed)
# Settings: 10 µM unless noted
# Experimental: Growth inhibition of the MOLT-4 human tumor cell line is measured as a screen for anti-cancer activity. Cells are grown in 96 well plates and exposed to the test compound for 48 hours. Compounds are tested at a single concentration, which is 10^-5 M for most compounds. The reported endpoint is percent growth (GI% or GIPRCNT), where numbers from 0 - 100% represent growth inhibition, and numbers from -100% - 0 represent cell death. For example, a value of 40 represents 60% growth inhibition. A value of 0 means no net growth occurred over the course of the experiment. A value of -40 indicates 40% of cells at the beginning of the experiment died by the end of the experiment. A value of -100 means all cells are dead at the end of the experiment.
# NCI-60 Human Tumor Cell Lines Screen was performed using the standard one-dose NCI protocol, which is described in more detail at https://dtp.cancer.gov/discovery_development/nci-60/default.htm.
# Compounds with GIPRCNT values below 10 were considered active. Activity score was based on GIPRCNT using the following formula: […]
# Score is 0 for GIPRCNT values of 100 or above, 50 for GIPRCNT values of 0, and 100 for GIPRCNT values of -100.
row,SMILES,growth
1,COc1ccc(OC)c(/C=N/Nc2ncnc3c2c(C)nn3C)c1,93.9%
2,CCCCNC(=O)CC1=C(C)/C(=C/c2[nH]c(-c3ccc[nH]3)cc2OC)N=C1C,7.6% (active)
3,CN(C)Cc1ccc(O)c(C(=O)O)c1,101%
4,Cc1cc(=O)oc2cc(OCc3nn4c(Nc5nc6ccccc6s5)c(-c5ccccc5)nc4s3)ccc12,97.5%
5,COC(=O)c1cc(N=C2NC(=O)/C(=C/C=C/c3ccccc3)S2)ccc1O,31.7%
6,CNc1nnc2n(-c3ccccc3)c(=O)c3cnn(-c4ccccc4)c3n12,72.2%
7,Cn1cc(C(=O)c2nc(-c3c[nH]c4ccccc34)no2)c2cc(F)ccc21,38.9%
8,CCOC(=O)C1=C(C)NC(=O)NC1c1c(Cl)n(CCCl)c2ccccc12 (stereo not given),103%
9,CCN1C(=S)N(c2ccccc2)C2C1NN=c1s/c(=C3\C(=O)N(C(C)C)c4ccccc43)c(=O)n12 (stereo not given),91.1%
10,N#Cc1nc(-c2ccc(Cl)cc2)oc1S(=O)(=O)N1CCN(c2ccc(F)cc2)CC1,3.45% (active)
11,N#Cc1nc(-c2ccc(F)cc2)oc1S(=O)(=O)N1CCOCC1,-5.27% (active)
12,COc1cc(-c2nc3sccn3c2-c2ccnc(NCCNS(=O)(=O)c3ccccc3)n2)ccc1F,24.7%
13,COc1cc(-c2csc(NC(=O)c3ccc(N4CCOCC4)c(C(F)(F)F)c3)n2)cc(OC)c1OC,10.1%
14,O=C1/C(=C/c2ccc([N+](=O)[O-])cc2)COc2ccc(O)cc21,39.3%
15,CCCCCN1C(=O)/C(=c2\sc3n(c2=O)C2C(NN=3)N(CC)C(=O)N2CC)c2ccccc21 (stereo not given),4.79% (active)
16,CC(=O)c1c(C)nc2ccccc2c1/C=C/c1ccc(F)cc1,84.1%
17,COc1c(B(O)O)cccc1-c1nc2c(F)cc3[nH]ncc3c2c2c1CCCC2,7.73% (active)
18,CCC(C)N(CCNc1cc(OC)cc2cccnc12)CC(C)C (stereo not given),87.4%
19,Cc1ccc2c(c1)=C/C(=C\c1cc(-c3ccccc3)oc1O)C(=O)N=2,90.6%
20,O=S(=O)(NCCNc1nccc(-c2c(-c3ccc(F)c(O)c3)nc3sccn23)n1)c1ccc(O)cc1,19.3%

row,SMILES,growth
1,COC1=CC(c2ccc[nH]2)=N/C1=C\c1[nH]c(C)c(CC(=O)OCc2ccccc2)c1CCC(=O)OCc1ccccc1,-10.6% (active)
2,CC(C)(Sc1cc(C(C)(C)C)c(O)c(C(C)(C)C)c1)Sc1cc(C(C)(C)C)c(OC(=O)CCCC(=O)O)c(C(C)(C)C)c1,36.9%
3,c1ccc([P+](c2ccccc2)(c2ccccc2)c2ccc3c4ccc([P+](c5ccccc5)(c5ccccc5)c5ccccc5)c5cccc(c6cccc2c63)c54)cc1,23.2%
4,c1ccc(Cn2cc3c(c2)-c2oncc2CC3)cc1,53.6%
5,COCCNC(=O)Nc1ccc2nc(-c3cccs3)c(-c3cccs3)nc2c1,85.9%
6,C=C(CBr)[C@@H]1CC[C@]2(C(=O)O)CC[C@]3(C)[C@H](CC[C@@H]4[C@@]5(C)CCC(=O)C(C)(C)[C@@H]5CC[C@]43C)[C@@H]12,54.4%
7,O=C(N/N=C/c1c(Cl)cccc1Cl)c1cccnc1Nc1cccc(C(F)(F)F)c1,31.7%
8,OCCn1cc(-c2nc(-c3c[nH]c4ncccc34)cs2)c2ccccc21,71.2%
9,O=C(Nc1nc2ccc(C(=O)N3CCN(/C=C/c4ccccc4)CC3)cc2s1)c1ccc(NCCc2ccccc2)c([N+](=O)[O-])c1,27.4%
10,O=C(O)c1cn(C2CC2)c2cc(N3CCN(C(=O)N(c4ccccc4)c4nc(-c5ccccc5)cs4)CC3)c(F)cc2c1=O,2.43% (active)
11,CCCCn1c(=O)[nH]c(N)c([C@@H]2c3c([nH]c(=O)n(CCCC)c3=O)Oc3ccc4ccccc4c32)c1=O,-8.45% (active)
12,COC(=O)CC[C@@H]1O[C@@H](c2cccc(C(F)(F)F)c2)[C@@H](O)[C@H]1O,104%
13,C=C(C)[C@@H]1CCC[C@]2(COS(=O)(=O)c3ccc(C)cc3)CC[C@]3(C)[C@@H](CC[C@@H]4[C@@]5(C)CCCNC(C)(C)[C@@H]5CC[C@]43C)[C@@H]12,-11.1% (active)
14,O=C1Nc2ccccc2/C1=C/c1nc2ccccc2c(=O)[nH]1,86%
15,CCC(C)(C)C(=O)O[C@H]1C[C@@H](C)C=C2C=C[C@H](C)[C@H](CC[C@@H]3CC(SCCN)CC(=O)O3)[C@H]21 (stereo not given in full),77.7%
16,O=c1[nH]c(Cc2nc3ccccc3s2)nc2cc(Br)ccc12,59%
17,O=S(=O)(NCCNc1nccc(-c2c(-c3ccc(F)c(O)c3)nc3occn23)n1)c1ccc(Cl)cc1,84.1%
18,C=CC[Se]C(=O)Cc1c(C)n(C(=O)c2ccc(Cl)cc2)c2ccc(OC)cc12,5.11% (active)
19,CCN(CC)CCn1c2ccc(O)cc2c2sc3cc(O)ccc3c(=O)c21,9.25% (active)
20,Cc1c(-c2ccc(O)cc2)n(Cc2ccc(OCCN3CCCCCC3)cc2)c2ccc(O)cc12,39.8%

# Source: PubChem BioAssay (NCI)
